Anthrax LF inh2: blocks Bacillus anthracis lethal factor protease; multiplex microsphere protease cleavage assay, LF; inhibition, % at 10 µM; P15917; 360,000 tested, 0.12% active
Autofluor counter: compound fluorescence in toxin protease inhibitor counterscreen; compound autofluorescence counterscreen, microsphere flow cytometry; active compounds read high; fluorescence intensity (test concentration not listed); 360,000 tested, 3.1% active; AID 624483; in the data active means fluorescence intensity above about 16000; inconclusive means no clear call, values can overlap the other calls
BoNT F protease: BoNT F light chain protease inhibition; 360,000 tested, 0.22% active; AID 588497; Multiplex microsphere protease cleavage assay, flow cytometry; inhibition, % at 10 µM; in the data active means inhibition above about 35%, passing the limit was not always enough; inconclusive means no clear call, values can overlap the other calls
BoNT A protease: inhibitors of Botulinum neurotoxin A light chain protease; multiplex microsphere protease substrate cleavage, flow cytometry; 360,000 tested, 0.17% active; inhibition, % at 10 µM; AID 588499
TcdB GH inh: inhibitors of Clostridioides difficile toxin B glycohydrolase; TcdB glycohydrolase enzymatic assay, plate reader; 350,000 tested, 0.24% active; inhibition, % at 9.99 µM; in the data active means inhibition above about 10%
Of the large screens only hits and unclear results are named; the others gave an inactive call. This excerpt belongs to a sample that is enriched for hits. Unless noted, no stated cut-off is given here; in the data, active means inhibition above about 30%; inconclusive means no clear call, values can overlap the other calls; inactive means below that.

O=C(NC1CCCCC1)N(Cc1cc2cc3c(cc2[nH]c1=O)OCCO3)CC1CCCO1 (stereo unspecified)	Autofluor counter 18971, BoNT A protease inconclusive (no result: TcdB GH inh)
O=C(Nc1ccccc1N1CCOCC1)c1ccccc1[N+](=O)[O-]	Autofluor counter 24174 (no result: TcdB GH inh)
COc1cc2c(cc1OC)CN(S(=O)(=O)c1ccccc1F)CC2	none
CCOC(=O)c1c(NC(=S)NCCc2ccccc2)sc2c1CC(C(C)C)OC2 (stereo unspecified)	none (no result: TcdB GH inh)
Cc1cccc(CN2CCc3c([nH]c4ccccc34)C2)c1	none
C[C@@H]1CCCCO[C@H](CN(C)Cc2ccncc2)[C@@H](C)CN([C@@H](C)CO)C(=O)c2cc(NC(=O)c3ccccc3)ccc2O1	none (no result: Anthrax LF inh2, Autofluor counter, BoNT F protease, BoNT A protease)
Clc1cccc(-c2ccc3ncnc(NCc4cccs4)c3c2)c1	TcdB GH inh 11.1
Cc1cccc(C)c1-n1nnnc1SCSc1nnnn1-c1c(C)cccc1C	Autofluor counter 21580, BoNT A protease inconclusive (no result: TcdB GH inh)
O=C(C[C@H]1CC[C@@H]2[C@H](COC[C@@H](O)CN2Cc2ccccc2)O1)NCCCN1CCOCC1	none (no result: Anthrax LF inh2, Autofluor counter, BoNT F protease, BoNT A protease)
O=C1C2ON(c3ccccc3)C(c3ccncc3)C2C(=O)N1c1ccccc1 (stereo unspecified)	Autofluor counter 20412 (no result: TcdB GH inh)
COc1ccc(Cn2c(=O)oc3ccc(C)cc32)cc1OC	Autofluor counter 22068 (no result: TcdB GH inh)
COc1ccc(N2CCN(Cc3cc4c(cc3O)CCC4)CC2)cc1	Autofluor counter 22399 (no result: TcdB GH inh)
CN(C)CCCNC(=O)C[C@@H]1CC[C@@H]2[C@H](COc3ccc(NS(C)(=O)=O)cc3C(=O)N2C)O1	none (no result: Anthrax LF inh2, Autofluor counter, BoNT F protease, BoNT A protease)
Cc1ccc(S(=O)(=O)CC(C)N2CCOCC2)c(S(=O)(=O)CC(C)N2CCOCC2)c1 (stereo unspecified)	Autofluor counter 23181 (no result: TcdB GH inh)
C=CCNC(=S)Nc1sc2c(c1C(=O)OCC)CC(C(C)C)OC2 (stereo unspecified)	Autofluor counter 22389 (no result: TcdB GH inh)
CCCN1C(=O)c2cccc3c(N4CCCCC4)ccc(c23)C1=O	BoNT A protease 32 (no result: TcdB GH inh)
COC(=O)c1cc(NC(=O)Cc2ccccc2[N+](=O)[O-])cc(C(=O)OC)c1	Autofluor counter 18194 (no result: TcdB GH inh)
O=C(Nc1ccc(OC(F)F)c(Cl)c1)c1cccc(OC(F)F)c1	none (no result: TcdB GH inh)
COc1ccc(NC(=O)C(NC(=O)OC(C)(C)C)C(C)OCc2ccccc2)cc1 (stereo unspecified)	Autofluor counter 21191, BoNT A protease inconclusive (no result: TcdB GH inh)
CC(C)n1cc(/C=C2\NC(=O)N(c3cccc(Cl)c3)C2=O)c2ccccc21	Autofluor counter 19627, BoNT A protease inconclusive
CCn1cc([N+](=O)[O-])c(C(=O)Nc2nc(-c3ccc(C)c(C)c3)c(C)s2)n1	none
O=C(NCC[C@@H]1CC[C@H](NC(=O)C2CCC2)[C@H](CO)O1)c1cc(Cl)cc(Cl)c1	none (no result: Anthrax LF inh2, Autofluor counter, BoNT F protease, BoNT A protease)
C[C@@H]1CN([C@H](C)CO)C(=O)Cc2cc(NS(=O)(=O)c3ccc(Cl)cc3)ccc2O[C@@H]1CN(C)C(=O)NC1CCCCC1	none (no result: Anthrax LF inh2, Autofluor counter, BoNT F protease, BoNT A protease)
O=C(CSc1ccc(-c2ccc(Br)cc2)nn1)N1CCOCC1	none
COc1ccc(CNC(=O)C[C@H]2C[C@H]3c4cc(NC(=O)CN(C)C)ccc4O[C@H]3[C@H](CO)O2)cc1	none (no result: Anthrax LF inh2, Autofluor counter, BoNT F protease, BoNT A protease)
CCOc1cc(C2C(C#N)=C(N)SC(N)=C2C#N)ccc1OCCN1CCOCC1	none (no result: TcdB GH inh)
Cc1ccccc1-n1c(O)c(/C=C2/C(c3ccccc3)=Nc3ccccc32)c(=O)[nH]c1=O	BoNT A protease 47
Cc1ccc2c(c1C)NC(C(=O)O)C1CC=CC21 (stereo unspecified)	Anthrax LF inh2 inconclusive, BoNT F protease inconclusive, BoNT A protease inconclusive
O=C(CCCc1nc(-c2ccccc2Cl)no1)NCc1cccnc1	none (no result: TcdB GH inh)
C(=N\n1cnnc1)/c1ccc(OCc2ccccc2)cc1	none (no result: TcdB GH inh)
Cc1ccccc1S(=O)(=O)Cc1ccc(C(=O)N2CCN(c3ccccc3F)CC2)o1	none
C=CCc1ccc(OCCOCCN(C)C)c(OC)c1	none (no result: TcdB GH inh)
C[C@@H]1CN([C@@H](C)CO)C(=O)Cc2cc(NS(=O)(=O)c3cn(C)cn3)ccc2O[C@H]1CN(C)C(=O)Nc1ccc(C(F)(F)F)cc1	none (no result: Anthrax LF inh2, Autofluor counter, BoNT F protease, BoNT A protease)
CC(C)C#Cc1ccc2c(c1)O[C@@H](CN(C)C(=O)c1ccncc1)[C@H](C)CN([C@H](C)CO)S2(=O)=O	none (no result: Anthrax LF inh2, Autofluor counter, BoNT F protease, BoNT A protease)
COc1ccc(-c2cc(C(F)(F)F)n3nc(N)nc3n2)cc1	Autofluor counter 23917
O=C(NCCc1ccccn1)c1n[nH]c(=O)c2ccccc12	Autofluor counter 22070 (no result: TcdB GH inh)
Cc1ccccc1NC(=O)/C(=C\c1cccs1)NC(=O)c1ccco1	Autofluor counter 23554 (no result: TcdB GH inh)
O=C1C(=O)N(c2ccccc2)C(c2ccccc2[N+](=O)[O-])/C1=C(\O)c1ccccc1 (stereo unspecified)	none
CCCC(C(=O)NCc1ccccc1)N(C(=O)Cn1nnc(-c2cccs2)n1)c1ccc2c(c1)OCCO2 (stereo unspecified)	none (no result: TcdB GH inh)
Cc1cc(NC(=S)NC(=O)CC(C)C)ccc1Br	Autofluor counter 25030
Cc1ccc(S(=O)(=O)N2C(=O)CCC2C(=O)N2CCN(C)CC2)cc1 (stereo unspecified)	Autofluor counter 22032 (no result: TcdB GH inh)
O=C(CCc1nc(-c2ccccc2)no1)NCc1cccnc1	Autofluor counter 23102
O=C(C1CCC(Cn2c(=S)[nH]c3ccccc3c2=O)CC1)N1CCN(c2ccccc2)CC1 (stereo unspecified)	none (no result: TcdB GH inh)
COc1ccc(C2NC(=O)NC(O)(C(F)(F)F)C2C(=O)c2ccccc2)cc1OC (stereo unspecified)	Autofluor counter inconclusive (no result: TcdB GH inh)
C[C@@H]1CCCCO[C@H](CN(C)S(=O)(=O)c2ccccc2)[C@H](C)CN([C@@H](C)CO)C(=O)c2cc(NC(=O)NC3CCCCC3)ccc2O1	none (no result: Anthrax LF inh2, Autofluor counter, BoNT F protease, BoNT A protease)
CC(=O)N(C(C)=O)N1C(=O)c2cccc3c(N4CCOCC4)ccc(c23)C1=O	none
Cc1cc(C)c(S(=O)(=O)c2ccc(Cl)cc2C)c(Cl)n1	TcdB GH inh 10.5
CCOC(=O)c1c(-c2ccc(C)o2)csc1NC(=S)NC(=O)N(C)C	Autofluor counter 18614 (no result: TcdB GH inh)
CNC[C@H]1Oc2ccc(NS(=O)(=O)c3cccs3)cc2C(=O)N([C@@H](C)CO)C[C@@H]1C	none (no result: Anthrax LF inh2, Autofluor counter, BoNT F protease, BoNT A protease)
Oc1ccc(Cl)cc1C1=NCCNC(C(F)(F)C(F)F)=C1	Autofluor counter 22480
COc1cc(OC)c(-c2nnc(-c3ccc(OC)c(OC)c3OC)o2)cc1OC	Autofluor counter 23443 (no result: TcdB GH inh)
COc1ccc(NC(=O)Nc2ccc3c(c2)C(=O)N([C@H](C)CO)C[C@@H](C)[C@@H](CN(C)S(=O)(=O)c2cccs2)O3)cc1	none (no result: Anthrax LF inh2, Autofluor counter, BoNT F protease, BoNT A protease)
CCN(CC)C(=O)CSc1nnc(-c2cc3ccccc3cc2O)n1CC	Autofluor counter 23212 (no result: TcdB GH inh)
O=C(OCCCN=C1NS(=O)(=O)c2ccccc21)c1ccccc1F	Autofluor counter 20170 (no result: TcdB GH inh)
CCn1c(SCC(=O)Nc2nccs2)nnc1-c1cc2cccc(OC)c2o1	none (no result: TcdB GH inh)
COc1cccc(CNc2ccc(N3CCC(C)CC3)cc2)c1OC	Autofluor counter 19533 (no result: TcdB GH inh)
C=CCc1cccc(CNc2c(C)n(C)n(-c3ccccc3)c2=O)c1O	Autofluor counter 16249 (no result: TcdB GH inh)
CCCS(=O)(=O)c1c(S(=O)(=O)CCC)c2c(N)cccn2c1C(=O)c1ccccc1	Autofluor counter 16615, BoNT A protease inconclusive
CCOC(=O)c1sc(-c2ccc(F)cc2)cc1N	Autofluor counter 25606 (no result: TcdB GH inh)
CC(C)n1cc(/C=C2/NC(=O)N(c3cccc(Cl)c3)C2=O)c2ccccc21	none (no result: TcdB GH inh)
CC(C)c1ccc(OCCCCCN2CCOCC2)cc1	none
